28 compounds from PubChem BioAssay (NCI) can be followed below.

About 83,000 compounds went through this panel and 20% of them were active in at least one assay; those are over-represented in the sample as a whole.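 Plates (96-well) were seeded with cells, treated with compound at one concentration, and incubated for 48 hours before percent growth was determined.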 A number with no mark means an inactive call. Activity calls are given as the source filed them. How the source made its calls: active means growth percent below 10; inactive means the rest.

What all share (assay): NCI-60 one-dose screen, 48 h (100 = growth as untreated, 0 = no growth, -100 = all killed)
Holding throughout (settings): 10 µM unless noted

Assay [1] has as its system T-47D breast.
In assay [2] the test system is BT-549 breast.
Assay [3] deals with MDA-MB-435 melanoma.
Assay [4] has as its system SW-620 colon.
The subject of assay [5] is MCF7 breast.
For assay [6], the system named is HCT-116 colon.
Assay [7] relates to HCC-2998 colon.
The subject of assay [8] is KM12 colon.

Take `CC/C(=C(/c1ccc(Cl)cc1)c1ccc(OCCCN(C)C)cc1)c1ccc(OC)cc1`: the growth in assay [1] is 51.1%; in assay [2], 86.1%; in assay [3] it was 64.7%; in assay [4], 4.55% (active); in assay [5], 9.13% (active); in assay [6], 46.6%. Also, the growth in assay [7] is 16.8%; in assay [8], 31.7%.
As for `C1=C2CCCC3=Cc4ccccc4OC23Oc2ccccc21`, the growth was 31.9% in assay [1]; 26.4% in assay [2]; -41.6% (active) in assay [3]; 18.1% in assay [4]; 13.5% in assay [5]; 24% in assay [6]. Moreover, the values for the growth in assay [7] and in assay [8] were 58.4% and 19.8%, respectively.
With `CC(C)CCc1nc2ccc(NCc3ccc(OCCN4CCC(C)CC4)cc3)cc2[nH]1`, the growth was 97% in assay [1]; 77.1% in assay [2]; 89.2% in assay [3]; 89.3% in assay [4]; 62.3% in assay [5]; 65.1% in assay [6]. For the same compound, the results for the growth in assay [7] and in assay [8] were 42.7% and 87.6%, respectively.
As to `CN(C)CC1C(=O)O[C@H]2[C@H]1CC/C(COC(=O)NCc1ccc(Cn3c(=O)sn(CCCI)c3=O)cc1)=C\CC[C@@]1(C)O[C@@H]21` (some centres undefined), the growth in assay [1] is -55.5% (active); in assay [2], 50.1%; in assay [3], 20.5%; in assay [4] it was -74.9% (active); in assay [5], -55.4% (active); in assay [6], -73.2% (active). Also, the growth in assay [7] was 41%; in assay [8] it was 105%.
For `COc1ccc(-c2cc(-c3ccc(N(C)C)cc3)nc(NC(=O)c3cccnc3)n2)cc1`, the growth in assay [1] is 85.6%; in assay [2], 119%; in assay [3], 103%; in assay [4], 101%; in assay [5], 81.9%; in assay [6] it was 102%. In addition, the growth in assay [7] is 120%; in assay [8] it was 98.3%.
Turning to `O=C(c1ccc(F)cc1)C1CCN(CCn2c(=O)[nH]c3ccccc3c2=O)CC1`, the growth was 102% in assay [1]; 107% in assay [2]; 104% in assay [3]; 102% in assay [4]; 97.6% in assay [5]; 110% in assay [6]. Further, the growth in assay [7] was 105%; in assay [8], 104%.
As for `O=C1C(c2c(O)[nH]c3ncccc23)=Nc2ccccc21`, the growth in assay [1] is 48.4%; in assay [2] it was 70.6%; in assay [3], 92.9%; in assay [4], 102%; in assay [5] it was 41%; in assay [6], 48.5%. In addition, the growth in assay [7] was 25.3%; in assay [8] it was 69.5%.
For the compound `Nc1ncc(-c2ccc3ncnc(N4CCc5cc(F)c(Cl)cc54)c3c2)cc1C=O`, the growth is 7.88% (active) in assay [1]; 9.08% (active) in assay [2]; 0.36% (active) in assay [3]; 37.9% in assay [4]; 11.8% in assay [5]; 36.6% in assay [6]. Moreover, the growth is 21.2% in assay [7] and 39.2% in assay [8].
As to `C[C@H]1c2ccccc2CN1CCCOc1cc2c(cc1OCC1CC1)C1(CCCC1)C(N)=N2`, the growth in assay [1] is 0.245% (active); in assay [2], 78%; in assay [3] it was 36.4%; in assay [4] it was 15%; in assay [5], 22.5%; in assay [6], 7.48% (active). The growth is -55.3% (active) in assay [7] and 49.6% in assay [8].
With `CC(=O)Cc1nsc(NC(=O)c2cc(-c3cc(Cl)ccc3Cl)oc2C)n1`, the growth in assay [1] is 87.6%; in assay [2] it was 102%; in assay [3], 101%; in assay [4] it was 107%; in assay [5] it was 97.7%; in assay [6] it was 95.8%. Also, the values for the growth in assay [7] and in assay [8] were 103% and 107%, respectively.
`O=C1OCC2=C1C(c1cccc(F)c1)c1cc3c(cc1N2CCO)CCC3` (centres undefined): the growth was 52.6% in assay [1]; 39.5% in assay [2]; -36.9% (active) in assay [3]; 26.3% in assay [4]; 19.7% in assay [5]; 10.5% in assay [6]. Moreover, the growth is 7.85% (active) in assay [7] and 13.4% in assay [8].
As to `O=C(c1ccccc1)[C@@H](c1ccccc1)[C@]1(O)C(=O)Nc2ccccc21`, the growth in assay [1] was 85.2%; in assay [2], 95%; in assay [3] it was 98.4%; in assay [4], 100%; in assay [5], 92.4%; in assay [6], 96.6%. For the same compound, the growth in assay [7] is 104%; in assay [8] it was 85.5%.
As to `CCOC(=O)/C(=C/c1ccc([N+](=O)[O-])cc1)C(=O)c1ccccc1`, the growth is 41.9% in assay [1]; 6.8% (active) in assay [2]; 28.1% in assay [3]; 6.12% (active) in assay [4]; 22.7% in assay [5]; -8.58% (active) in assay [6]. In addition, the growth in assay [7] is 47.7%; in assay [8] it was 29.5%.
Take `CC(C)n1nc(-c2ccc3oc(N)nc3c2)c2c(N)ncnc21`: the growth in assay [1] was -36% (active); in assay [2], -23.9% (active); in assay [3], -13.5% (active); in assay [4], 6.36% (active); in assay [5], -4.22% (active); in assay [6], 7.89% (active). Also, the growth was 9.05% (active) in assay [7] and -0.425% (active) in assay [8].
Turning to `COc1ccc2c(O)cc3c(c2c1)[C@H](CCl)CN3C(=O)c1cc2cc(NC(=O)CCN3CCOCC3)ccc2[se]1`, the growth in assay [1] was -21.4% (active); in assay [2], -72.8% (active); in assay [3], -67.5% (active); in assay [4], -41.4% (active); in assay [5] it was -48% (active); in assay [6], -55.1% (active). Besides, the growth in assay [7] was -88.3% (active); in assay [8], -57.4% (active).
Turning to `CCOC(=O)/C(=C\c1ccccc1Cl)P(=O)(OCC)OCC`, the growth in assay [1] was 39.5%; in assay [2], 57.6%; in assay [3] it was 45.1%; in assay [4] it was 46.6%; in assay [5], 17.8%; in assay [6] it was 44.2%. The growth in assay [7] is 94.5%; in assay [8] it was 52.9%.
For the compound `CC(C)(C#N)c1cc(C(=O)Nc2cc(Nc3ncccc3-c3ncnc4nc[nH]c34)ccc2F)cc(C(F)(F)F)c1`, the growth is 52% in assay [1]; 71% in assay [2]; 29.5% in assay [3]; 37.5% in assay [4]; 57.4% in assay [5]; 15.4% in assay [6]. Further, the growth in assay [7] was 41.8%; in assay [8] it was 43.7%.
On to `COc1cc(C(=O)n2nc(NCCCc3ccccc3)c3cc(N)ccc32)cc(OC)c1OC`, for which the growth was 66% in assay [1]; 97.1% in assay [2]; 99% in assay [3]; 112% in assay [4]; 89.3% in assay [5]; 90.1% in assay [6]. Further, the growth in assay [7] was 105%; in assay [8], 88.5%.
In the case of `CS(=O)(=O)c1ccc(/C(=N/NC(N)=S)c2ccc(F)cc2)cc1`, the growth in assay [1] was 88.2%; in assay [2], 102%; in assay [3], 102%; in assay [4], 101%; in assay [5], 89.9%; in assay [6], 95.7%. In addition, the growth in assay [7] was 104%; in assay [8], 101%.
Consider `CCCCCCCCNc1ncnc2c1ncn2Cc1nnc2c3ccccc3c(Cl)nn12`, for which the growth in assay [1] was 26.5%; in assay [2], 28%; in assay [3], 46%; in assay [4] it was 56.8%; in assay [5] it was 41.4%; in assay [6] it was 31.2%. Further, the growth in assay [7] is 76.3%; in assay [8] it was 65.3%.
Take `Cn1nc(-c2ccc(Cl)cc2)nc2c(=O)n(C)c(=O)nc1-2`: the growth in assay [1] was -43.2% (active); in assay [2], -46.5% (active); in assay [3] it was -45.8% (active); in assay [4], -33.2% (active); in assay [5], -62.5% (active); in assay [6], -37.7% (active). The growth in assay [7] was -70.2% (active); in assay [8], -15.3% (active).
Consider `COc1ccc(Nc2nc(Nc3cc(C)[nH]n3)c3cc(OC)c(OC)cc3n2)cc1`, for which the growth in assay [1] was -52.1% [20 µM] (active); in assay [2], -87.5% [20 µM] (active); in assay [3] it was -97.5% [20 µM] (active); in assay [4], -74.4% [20 µM] (active); in assay [5], -71.4% [20 µM] (active); in assay [6] it was -54.4% [20 µM] (active). Moreover, the growth in assay [7] was -73.3% [20 µM] (active); in assay [8], -74% [20 µM] (active).
Take `COc1ccc(/C=N/NC(=O)Cn2nnc3ccccc32)cc1`: the growth in assay [1] is 92.1%; in assay [2] it was 107%; in assay [3] it was 98.2%; in assay [4], 92.9%; in assay [5], 86.4%; in assay [6], 93.7%. Further, the figures for the growth in assay [7] and in assay [8] were 116% and 90.7%, respectively.
Regarding `Cn1cc(-c2csc(-c3cn(C)c4ccc(F)cc34)n2)c2cnccc21`, the growth was -44.1% (active) in assay [1]; 84% in assay [2]; -90.7% (active) in assay [3]; -67.1% (active) in assay [4]; -49.3% (active) in assay [5]; -90.3% (active) in assay [6]. Moreover, the growth in assay [7] was -78.4% (active); in assay [8], 0.588% (active).
Consider `C=CCn1c(SCC(=O)Nc2ccc(C(=O)/C=C/c3ccc(Cl)cc3)cc2)nnc1-c1ccc(Cl)c(Cl)c1`, for which the growth in assay [1] is 76.6%; in assay [2], 78%; in assay [3] it was 37.9%; in assay [4] it was 90.9%; in assay [5] it was 19.7%; in assay [6], -71.5% (active). Further, the growth was 95.9% in assay [7] and 85.2% in assay [8].
Take `O=C1c2c(c3c4cc(F)ccc4oc3c3[nH]c4ccccc4c23)C(=O)N1O`: the growth in assay [1] is 5.76% (active); in assay [2], 44.8%; in assay [3], 48.9%; in assay [4], 31.6%; in assay [5] it was 17.3%; in assay [6], 23.4%. The growth in assay [7] is 70.3%; in assay [8], 39.5%.
Turning to `CCC(C)C(N)C(=O)NC(CC(C)C)C(=O)N1CCCC1C(=O)NC(Cc1c[nH]c2ccccc12)C(=O)NC(CCCCN)C(=O)NC(Cc1c[nH]c2ccccc12)C(=O)N1CCCC1C(=O)NC(Cc1c[nH]c2ccccc12)C(=O)NC(Cc1c[nH]c2ccccc12)C(=O)N1CCCC1C(=O)NC(Cc1c[nH]c2ccccc12)C(=O)NC(CCCNC(=N)N)C(=O)NC(CCCNC(=N)N)C(N)=O` (centres undefined), the growth is 108% in assay [1]; 109% in assay [2]; 95.9% in assay [3]; 108% in assay [4]; 121% in assay [5]; 95.3% in assay [6]. Besides, the growth in assay [7] was 101%; in assay [8], 63.7%.
Regarding `O=C(/C=C/c1ccc([N+](=O)[O-])cc1)c1cccc(Nc2nc(Nc3ccccc3)nc(Nc3ccccc3)n2)c1`, the growth is 47.1% in assay [1]; 87.7% in assay [2]; 91.7% in assay [3]; 67.6% in assay [4]; 15.6% in assay [5]; -11.9% (active) in assay [6]. Also, the growth was 46.1% in assay [7] and 81.1% in assay [8].
